Experimental data reported in PubChem BioAssay AID1259421 (Broad Institute, 2018).
Values joined by “and” are separate entries in the source; they are usually repeats but may differ in a detail not shown here. Identical values can stand only once. In all, about 6,400 compounds went through this assay and about 610 (9.5%) were called active. No stated cut-off is given here; in the data, active means activity change below about -70%; inconclusive means no clear call, values can overlap the other calls; inactive means above that. The full list was thinned out, with actives kept by preference. Some structures have more than one record in an assay (separate samples or runs), and their calls can disagree.

Assay: T. gondii ME49Luc in HeLa cells, luciferase assay, 72 h, no IFN-y (AID 1259421)
Details: stronger effect = lower value, concentration not given here

| SMILES | activity change, negative = inhibition |
| --- | --- |
| CC(C)=CCCC1(C)C=Cc2c(O)c3c(c(CC=C(C)C)c2O1)OC12C(=CC4CC1C(C)(C)OC2(CC=C(C)C(=O)O)C4=O)C3=O (stereo not given) | -77.9% (active) |
| O=C(N[C@H]1CN2CCC1CC2)c1cc2cccc(Cl)c2s1 | 25.6% (inactive) |
| O=[N+]([O-])NC1=NCCN1Cc1ccc(Cl)nc1 | 8.16% (inactive) |
| CC(C)(C)c1o[nH]c(=O)c1CC(N)C(=O)O (stereo not given) | -79.9% (active) and 9.91% (inactive) |
| NC1CCN(c2cccnc2)C1 (stereo not given) | 10.7% (inactive) |
| c1cncc(C2CCCN2)c1 (stereo not given) | 2.36% (inactive) |
| CC(C)[C@@]1(NC(=O)[C@@H]2CC3c4cccc5[nH]cc(c45)C[C@H]3N(C)C2)O[C@@]2(O)[C@@H]3CCCN3C(=O)[C@H](Cc3ccccc3)N2C1=O (stereo not given in full) | -13.7% (inactive) |
| COC(=O)[C@@H]1C[C@H](OC(C)=O)C(=O)[C@H]2[C@@]1(C)CC[C@H]1C(=O)O[C@H](c3ccoc3)C[C@]21C | 11.7% (inactive) and 9.72% (inactive) |
| Cc1[nH]c2ccc(Cl)cc2c1C1=CCNCC1 | 8.93% (inactive) and 11.2% (inactive) |
| Cc1c(N2C(=O)[C@@H]3[C@H](O)CCN3C2=O)ccc(C#N)c1Cl | 8.89% (inactive) |
| CC(=O)[O][Hg][c]1ccccc1 | -50.7% (inactive) |
| N[C@H](CO)Cc1ccccc1 | 1.26% (inactive) |
| CC1(C)C(=O)N(c2ccc(C#N)c(C(F)(F)F)c2)C(=O)N1CCCCO | 4.23% (inactive) |
| COc1ccc2c(c1)CN(C)CC2c1ccc(Cl)c(Cl)c1 (stereo not given) | 5.02% (inactive) |
| C[C@]12CC[C@H]3[C@@H](CC[C@]4(O)C[C@@H](O)CC[C@]34C=O)[C@@]1(O)CC[C@@H]2C1=CC(=O)OC1 | -91% (active) |
| Cc1c(C(=O)c2cccc3ccccc23)c2cccc3c2n1[C@H](CN1CCOCC1)CO3 | -89.2% (active) |
| CNCC/C=C/c1cccnc1 | 9.5% (inactive) |
| C[C@]12CC[C@H](O)C[C@@H]1CC[C@@H]1[C@H]2CC[C@]2(C)C(=O)CC[C@@H]12 | 6.71% (inactive) |
| NC(=O)CS(=O)C(c1ccccc1)c1ccccc1 (stereo not given) | -1.56% (inactive) |
| CCCCCOc1c(OC)ccc2cc(C(=O)NCc3ccc4c(c3)OCO4)c(=O)[nH]c12 | 23.5% (inactive) and -61.7% (inactive) |
